Results on 32 compounds are retold here after PubChem BioAssay (EPA / NIEHS).

Structures are written as SMILES. Activity calls are given as the source filed them. How the source made its calls: active means hit-call score of the fitted dose curve at least 0.9, where 1 is the maximum; inactive means score below 0.9.

A short description of test [1]: ATG_GRE_CIS: Attagene CIS-FACTORIAL HepG2 Assay for human Glucocorticoid Response Elements (GRE) (AID 2282947). The following applies: HepG2 GRE cis-reporter, Attagene multiplex mRNA; actives raise or lower the signal. The procedure, abridged:
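Transiently transfected HepG2 cells carrying GRE cis-reporter units (endogenous TF activity) dosed 24 h; reporter mRNA quantified by RT-PCR, 6-FAM labelling, HpaI digestion and capillary electrophoresis. Bidirectional fit versus DMSO baseline.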

A short description of test [2]: ATG_ISRE_CIS: Attagene CIS-FACTORIAL HepG2 Assay for human Interferon Regulatory Factor 1 (IRF1) binding to an Interferon-Stimulated Response Element (ISRE) (AID 2282948). The following applies: HepG2 ISRE cis-reporter (Attagene), mRNA transcription readout; actives raise or lower the signal. An outline of the steps: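 Cell-based cis-reporter assay; HepG2; 24 h exposure; reporter mRNA by RT-PCR plus capillary electrophoresis fluorescence; activity in either direction scored relative to DMSO.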

A short description of test [3]: ATG_M_06_CIS: Attagene CIS-FACTORIAL HepG2 Assay for M06 Transcription Factor (Internal Marker) (AID 2282950). Particulars: HepG2 Attagene CIS-FACTORIAL M06 internal marker reporter; actives raise or lower the signal. An outline of the steps:
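HepG2 cells transiently transfected with cis-regulated multiple reporter transcription units were exposed to chemical for 24 h; reporter mRNA was quantified by RT-PCR, 6-FAM primer labelling, HpaI digestion and capillary electrophoresis, fitted bidirectionally against DMSO.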

Test [4] addresses Hypoxia-inducible factor 1-alpha (Homo sapiens) (UniProt Q16665). In words: ATG_HIF1a_CIS: Attagene CIS-FACTORIAL HepG2 Assay for human Hypoxia Inducible Factor 1 (HIF1A) (AID 2282951). Particulars: HepG2 Attagene cis-factorial HIF1a reporter transcription; actives raise or lower the signal. An outline of the steps: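 Dosed 24 h, transfected HepG2 cells yielded total RNA whose reporter transcripts were RT-PCR-amplified and sized by capillary electrophoresis using fluorescent labelling; DMSO defined baseline, with gain and loss of signal both fitted.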

Test [5] has as its target Hepatocyte nuclear factor 6 (Homo sapiens) (UniProt Q9UBC0). The test is described as follows: ATG_HNF6_CIS: Attagene CIS-FACTORIAL HepG2 Assay for human Hepatocyte Nuclear Factor 6 (HNF6) (AID 2282952). The following applies: HepG2 Attagene cis-factorial HNF6 reporter transcription; actives raise or lower the signal. An outline of the steps: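 HepG2 cells transiently transfected with cis-element-driven multiple reporter transcription units, dosed 24 h; reporter mRNA quantified by RT-PCR, FAM primer extension, HpaI digestion and capillary electrophoresis; bidirectional fit versus DMSO baseline.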

Test [6] addresses Heat shock factor protein 1 (Homo sapiens) (UniProt Q00613). The test is described as follows: ATG_HSE_CIS: Attagene CIS-FACTORIAL HepG2 Assay for human Heat Shock Transcription Factor 1 (HSE) (AID 2282953). Particulars: HepG2 HSE cis-reporter, Attagene RNA transcription; actives raise or lower the signal. The procedure, abridged:
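HepG2 cells transiently transfected with multiple reporter transcription units under cis-regulatory promoter control, measuring endogenous transcription factor activity. After 24 h chemical exposure, reporter mRNA quantified by RT-PCR, fluorescent labelling, HpaI digestion and capillary electrophoresis; bidirectional fit versus DMSO.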

The nature of test [7]: ATG_MRE_CIS: Attagene CIS-FACTORIAL HepG2 Assay for human Metal Responsive Element (MRE) (AID 2282954). Particulars: HepG2 MRE cis-reporter transcription, Attagene multiplex; actives raise or lower the signal. The procedure, abridged: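 HepG2 cells transiently transfected with cis-element-driven reporter units; mRNA measured 24 h after dosing. Reporter transcripts quantified by RT-PCR, FAM labelling, HpaI digestion and capillary electrophoresis; bidirectional fit versus DMSO.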

A short description of test [8]: ATG_PBREM_CIS: Attagene CIS-FACTORIAL HepG2 Assay for human Phenobarbital-responsive Enhancer Module (PBREM) (AID 2282955). The following applies: HepG2 PBREM cis-reporter, Attagene multiplexed transcription; actives raise or lower the signal. An outline of the steps:
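Transfected liver-derived HepG2 cells exposed 24 h; PBREM reporter transcript quantified via RT-PCR and capillary electrophoresis, with activity in either direction referenced to DMSO.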

A short description of test [9]: ATG_M_32_CIS: Attagene CIS-FACTORIAL HepG2 Assay for M32 Transcription Factor (Internal Marker) (AID 2282949).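 Further: background control marker of the multiplexed CIS panel rather than a real target.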 Particulars: HepG2 Attagene cis-factorial M32 reporter, mRNA; actives raise or lower the signal. An outline of the steps: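 Fluorescent capillary electrophoresis peaks of HpaI-digested, FAM-labelled RT-PCR reporter products give the signal. Source: transiently transfected human liver HepG2 cells, 24 h after chemical dosing; bidirectional fitting against DMSO.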

Sequence of Hepatocyte nuclear factor 6 (Homo sapiens) (Q9UBC0 whole entry, looked up): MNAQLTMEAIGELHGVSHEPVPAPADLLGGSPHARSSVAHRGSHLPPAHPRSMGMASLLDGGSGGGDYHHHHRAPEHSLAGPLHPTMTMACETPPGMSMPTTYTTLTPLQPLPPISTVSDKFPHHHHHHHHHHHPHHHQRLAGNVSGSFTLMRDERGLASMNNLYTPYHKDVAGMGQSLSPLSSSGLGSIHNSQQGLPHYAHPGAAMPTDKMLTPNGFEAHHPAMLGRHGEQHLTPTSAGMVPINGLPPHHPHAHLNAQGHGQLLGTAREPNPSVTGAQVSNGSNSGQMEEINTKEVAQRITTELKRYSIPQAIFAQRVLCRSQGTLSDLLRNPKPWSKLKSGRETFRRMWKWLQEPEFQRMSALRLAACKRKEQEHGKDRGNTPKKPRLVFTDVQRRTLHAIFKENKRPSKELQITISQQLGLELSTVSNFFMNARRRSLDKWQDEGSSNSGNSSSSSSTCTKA
Sequence of Heat shock factor protein 1 (Homo sapiens) (Q00613 whole entry, looked up): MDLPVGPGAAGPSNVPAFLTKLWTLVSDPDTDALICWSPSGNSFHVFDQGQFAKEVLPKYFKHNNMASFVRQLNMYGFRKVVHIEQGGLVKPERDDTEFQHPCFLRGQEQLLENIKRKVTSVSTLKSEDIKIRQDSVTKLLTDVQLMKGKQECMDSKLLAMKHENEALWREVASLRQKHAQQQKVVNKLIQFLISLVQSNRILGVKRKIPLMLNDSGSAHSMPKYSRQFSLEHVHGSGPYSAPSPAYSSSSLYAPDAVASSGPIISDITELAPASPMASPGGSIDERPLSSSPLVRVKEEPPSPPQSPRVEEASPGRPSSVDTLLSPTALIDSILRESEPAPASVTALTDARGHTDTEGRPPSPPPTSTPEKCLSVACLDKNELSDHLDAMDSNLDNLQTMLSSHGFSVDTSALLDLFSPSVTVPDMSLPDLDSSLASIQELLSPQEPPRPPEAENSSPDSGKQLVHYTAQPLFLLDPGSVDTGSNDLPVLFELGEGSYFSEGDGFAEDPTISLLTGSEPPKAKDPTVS
Sequence of Hypoxia-inducible factor 1-alpha (Homo sapiens) (Q16665 whole entry, looked up): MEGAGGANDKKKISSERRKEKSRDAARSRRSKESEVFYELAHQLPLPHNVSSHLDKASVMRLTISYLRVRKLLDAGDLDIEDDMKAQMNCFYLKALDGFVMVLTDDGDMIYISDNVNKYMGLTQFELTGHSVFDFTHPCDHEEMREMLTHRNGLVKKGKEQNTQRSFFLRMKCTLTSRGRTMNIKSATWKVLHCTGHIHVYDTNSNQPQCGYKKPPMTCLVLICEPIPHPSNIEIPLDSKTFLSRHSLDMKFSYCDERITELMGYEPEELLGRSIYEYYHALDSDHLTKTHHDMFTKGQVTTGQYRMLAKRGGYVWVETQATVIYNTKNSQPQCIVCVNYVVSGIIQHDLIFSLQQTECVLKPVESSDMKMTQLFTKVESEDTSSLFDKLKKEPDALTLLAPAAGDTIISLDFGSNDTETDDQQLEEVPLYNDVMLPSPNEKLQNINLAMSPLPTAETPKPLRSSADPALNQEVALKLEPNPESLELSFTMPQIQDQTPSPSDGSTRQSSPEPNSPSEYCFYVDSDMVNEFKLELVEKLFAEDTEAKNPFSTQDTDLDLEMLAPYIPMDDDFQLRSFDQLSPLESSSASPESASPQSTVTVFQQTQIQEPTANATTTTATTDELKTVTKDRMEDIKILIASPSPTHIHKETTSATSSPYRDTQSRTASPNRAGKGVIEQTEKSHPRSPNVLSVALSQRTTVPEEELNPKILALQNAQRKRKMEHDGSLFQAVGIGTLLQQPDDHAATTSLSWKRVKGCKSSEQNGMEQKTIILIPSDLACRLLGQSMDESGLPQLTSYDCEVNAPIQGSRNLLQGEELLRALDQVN

The AC50 is the midpoint of the concentration-response curve, whichever way the signal moves. Turning to `CC(C)(COC(=O)c1ccccc1)COC(=O)c1ccccc1`, the compound was classed as inactive in test [1], in test [2], in [3], in [5], in test [6] and in [7]. Besides, the result in test [8] was inactive. The AC50 in test [4] was 47.2 µM (active).
On to `CCCCCCCCC`, for which the compound was called inactive in test [1], in test [2], in test [3], in test [4], in [5] and in test [6]. The compound was called inactive in test [7] and in test [8].
In the case of `Cc1ccc(C(=O)O)o1`, the compound was classed as inactive in [1], in test [2], in [3], in test [4], in test [5] and in test [6]. The compound was classed as inactive in [7].
On to `COc1cc(C)cc(O)c1`, for which the compound was classed as inactive in test [1], in test [2], in [3], in [4], in test [5] and in [6]. Besides, the outcome in test [7] and in test [8] was inactive.
Regarding `COCCOCCOCCOCCOCCO`, the compound was classed as inactive in test [1], in [2], in test [3], in test [4], in test [5] and in [7]. The result in test [8] was inactive.
With `Nc1cc(Cl)c(O)c(Cl)c1`, the concentration at half-maximal activity (AC50) is 100 µM (active) in test [2], 142 µM (active) in test [6] and 79 µM (active) in test [7]. In addition, the outcome in test [9], in [3], in test [4] and in test [5] was inactive.
As to `O=C(O)c1cccc([N+](=O)[O-])c1`, the result in test [1], in [2], in test [4], in test [5], in test [6] and in test [7] was inactive.
In the case of `CC(C)C(C)(C)C(C)(C)C(C)(C)S`, the result in [2], in test [9], in test [3], in test [4], in test [5] and in [6] was inactive.
As to `CC(=O)O[C@H](CC(=O)[O-])C[N+](C)(C)C`, the result in [1], in test [2], in test [3], in test [5] and in [7] was inactive.
Take `Clc1ccc2c(c1)C(N1CCNCC1)=Nc1ccccc1O2`: the call in test [2], in test [3], in [4] and in [5] was inactive. Also, the values for the AC50 in test [9], in test [6] and in test [7] were 52.4 µM (active), 52.1 µM (active) and 34.2 µM (active), respectively.
For `O=C(O)c1cn(C2CC2)c2cc(N3CCNCC3)c(F)cc2c1=O`, the call in [1], in test [2], in test [9], in [6] and in test [7] was inactive.
Turning to `C[C@]12CC[C@H]3[C@@H](CCC4=CC(=O)CC[C@@]43C)[C@@H]1CC[C@@H]2C(=O)CO`, the outcome in test [1], in [3] and in test [5] was inactive. Further, the half-maximal activity concentration (AC50) in test [2] is 100 µM (active); in test [6], 60.1 µM (active); in test [7], 100 µM (active); in test [8] it was 3.31 µM (active).
For the compound `CC(c1cc2ccccc2s1)N(O)C(N)=O` (stereo not given), the compound was classed as inactive in test [1], in [2], in [3], in [4], in test [5] and in test [6].
As to `CO[Si](C)(OC)c1ccccc1`, the outcome in [1], in test [2], in test [3], in test [4], in test [5] and in test [6] was inactive. Besides, the outcome in test [7] and in test [8] was inactive.
With `CCc1ccc(C=O)cc1`, the compound was called inactive in test [1], in test [2], in [9], in test [4], in test [5] and in test [7]. Moreover, the outcome in [8] was inactive.
Consider `NCCCCCCN`, for which the compound was called inactive in [2], in test [9], in test [3], in test [4], in [5] and in test [6]. The outcome in [7] was inactive.
For the compound `O=c1cc(-c2ccccc2)oc2cc(O)cc(O)c12`, the compound was called inactive in [1], in test [2], in test [9], in [6], in test [7] and in test [8].
For `O=C(O)c1cn(-c2ccc(F)cc2)c2cc(N3CCNCC3)c(F)cc2c1=O`, the result in test [1], in test [2], in test [4], in [6] and in [7] was inactive.
For the compound `C=C(C)C(=O)NCCCN(C)C`, the result in test [2], in test [9], in test [3], in [4], in test [5] and in test [6] was inactive. Moreover, in test [7], the compound was called inactive.
With `O=C(OCc1ccccc1)C(=O)OCc1ccccc1`, the outcome in test [1], in test [2], in test [9], in test [7] and in test [8] was inactive.
Consider `CCCOCC(C)O` (stereo not given), for which the compound was called inactive in test [2], in test [9], in [3], in [5] and in test [7]. The concentration at half-maximal activity (AC50) in test [4] was 24.8 µM (active).
Regarding `COC(C)CCO` (stereo not given), the compound was classed as inactive in test [2], in test [9], in test [3], in [4], in [5] and in [6]. Also, the result in test [7] and in test [8] was inactive.
Consider `O=C(COc1ccc(Cl)cc1)N1CCN(Cc2ccc3c(c2)OCO3)CC1`, for which the concentration at half-maximal activity (AC50) in test [2] is 58 µM (active); in test [4], 19.8 µM (active); in [6], 151 µM (active); in [7], 74.6 µM (active). Besides, the call in test [9], in test [3], in [5] and in test [8] was inactive.
`OCCCCCO`: the compound was classed as inactive in [2], in test [9], in test [3], in test [4], in test [5] and in [6]. The result in test [8] was inactive.
In the case of `CNC[C@H](O)c1cccc(O)c1`, the compound was classed as inactive in test [2], in test [9], in test [3], in test [4], in test [5] and in [8].
In the case of `CCCCCCCCCCCCCCCCCC(=O)OCC(CC)CCCC` (stereo not given), the outcome in [2], in test [9], in test [3], in [4], in test [5] and in [6] was inactive. For the same compound, the outcome in [7] and in test [8] was inactive.
Take `C=C(C)[C@@H]1CCC2=CC(=O)C[C@@H](C)[C@]2(C)C1`: the result in test [2], in test [9], in test [3], in test [4], in test [5] and in [6] was inactive. The outcome in test [7] was inactive.
With `CCCCNC(=O)NS(=O)(=O)c1ccc(N)cc1`, the compound was classed as inactive in test [2], in [9], in test [3], in test [4], in [5] and in [6]. Besides, the result in test [7] and in test [8] was inactive.
Consider `CCCCCOC(=O)CCC`, for which the outcome in [2], in [9], in test [3], in [4], in [5] and in test [6] was inactive. The compound was classed as inactive in test [7] and in test [8].
For `O=[N+]([O-])c1cc(C(F)(F)F)ccc1Cl`, the result in test [2], in test [9], in [3], in [4], in test [5] and in [7] was inactive. Besides, the result in [8] was inactive.
With `CSc1nc(NC2CC2)nc(NC(C)(C)C)n1`, the compound was called inactive in [2], in [9], in test [3], in test [4], in test [5] and in test [6]. The result in test [8] was inactive. Besides, the concentration at half-maximal activity (AC50) in test [7] was 65.7 µM (active).
With `CCCc1ccccc1O`, the compound was called inactive in [2], in test [9], in [3], in [4], in test [5] and in [7]. The result in [8] was inactive.
